Experimental data as given in PubChem BioAssay (EPA / NIEHS).
Records with an inconclusive call do not appear. The source made the active and inactive calls. The calls were made as follows: active = hit-call score of the fitted dose curve at least 0.9, where 1 is the maximum; inconclusive = response in the unintended direction; inactive = score below 0.9.

assay: STM_H9_OrnCyssISnorm_ratio: Stemina devTOX quickPredict H9 human embryonic stem cell (hESC)-based Assay for Ornithine (ORN):Cystine (CYSS) Ratio (AID 2283714)
Protocol: STM_H9_secretome utilizes undifferentiated H9 cells to measure relative changes in two metabolites, ornithine (ORN) and cystine (CYSS) in the secretome, targeting a critical drop in the ORN/CYSS ratio as a biomarker for developmental toxicity.STM_H9_OrnCyssISnorm_ratio is one of 10 components calculated in the STM_H9_secretome assay. It is the ratio value of OrnISnorm_perc to CyssISnorm_perc.Data from the assay component STM_H9_OrnCyssISnorm_ratio was analyzed at the assay endpoint STM_H9_OrnCyssISnorm_ratio in the positive analysis fitting direction relative to DMSO as the negative control and baseline of activity. Using a type of binding reporter, gain or loss-of-signal activity can be used to understand relative metabolite change.
H9 hESCs maintained in a pluripotent state were exposed to test compound for 72h with chemical replenishment with media replacement every 24h. Cell-conditioned media from the final 24-h treatment period was collected for analysis of the targeted biomarker, and cell viability of the corresponding cell layer was assessed. The chemical library was tested in blinded fashion. Each test plate included 1uM Methotrexate (MTX; Selleck Chemicals, Houston, Texas) as a positive reference, 5 nM MTX as a negative reference, 0.1% DMSO as the neutral (vehicle) control, and sample-level media blanks.H9 cell-conditioned media from the final 24-h treatment period was collected for analysis of the targeted biomarker and cell viability was measured from the corresponding cell layer. Cell viability was measured using the CellTiter-Fluor assay (Promega, Madison, Wisconsin) based on proteolytic cleavage of a substrate to fluorescent signal proportional to the number of living cells. The cell viability Relative Fluorescence Unit (RFU) was background corrected and normalized to mean RFU of the neutral control (0.1% DMSO). The collected H9-cell-conditioned media samples were processed for targeted biomarker analysis as described (Palmer et al., 2013). Briefly, spent media samples were deproteinized (40% acetonitrile) and processed for UPLC-HRMS. Data acquisition was performed using 4 separate UPLC-HRMS systems, consisting of an Agilent 1290 Infinity LC system (Agilent Technologies) interfaced with an Agilent high-resolution mass spectrometer (models G6520A, G6520B, G6530A, and G6224A). A Waters Acquity UPLC BEH Amide column (2.1mm x 50mm, 1.7lm particle size; Waters, Milford, Massachusetts) maintained at 40C was applied for separation of metabolites using a 6.5min solvent gradient with 0.1% formic acid in water and 0.1% formic acid in acetonitrile (1.0ml/min flow rate). Data were acquired using MassHunter Acquisition software (version B 04.00, Agilent Technologies). The extracted ion chromatogram (EIC) areas for ORN, CYSS, and their respective spike-in C13-standards were determined using the Agilent MassHunter Quantitative Analysis software, version B.05.00 or newer (Agilent Technologies), and data were normalized as described in Palmer et al. (2017).

Row | SMILES | outcome | AC50
1 | CS(=O)(=O)c1ccc(C(=O)C2C(=O)CCCC2=O)c([N+](=O)[O-])c1 | inactive | 
2 | CC(C)Nc1nc(Cl)nc(NC(C)C)n1 |  | 5.16 µM (active)
3 | CCN(CC)C(=O)C(C)Oc1cccc2ccccc12 (configuration not stated) |  | 6.66 µM (active)
4 | CC1(C)CON(Cc2ccccc2Cl)C1=O |  | 68.8 µM (active)
5 | CCNC(=O)NC(=O)C(C#N)=NOC |  | 77 µM (active)
6 | CCCCC(O)(Cn1cncn1)c1ccc(Cl)cc1Cl (configuration not stated) |  | 76.5 µM (active)
7 | COCc1cnc(C2=NC(C)(C(C)C)C(=O)N2)c(C(=O)O)c1 (configuration not stated) | inactive | 
8 | COc1ccc(-c2ccccc2)cc1NNC(=O)OC(C)C |  | 36.1 µM (active)
9 | CCCCC(C#N)(Cn1cncn1)c1ccc(Cl)cc1 (configuration not stated) |  | 77.9 µM (active)
10 | CCOc1nc(C(Cl)(Cl)Cl)ns1 |  | 9.92 µM (active)
11 | Cn1c(-c2ccccc2)cc(-c2ccccc2)[n+]1C |  | 20 µM (active)
12 | CC1(C)CCC(=Cc2ccc(Cl)cc2)C1(O)Cn1cncn1 (configuration not stated) |  | 35 µM (active)
13 | N#Cc1c[nH]cc1-c1cccc2c1OC(F)(F)O2 |  | 32.8 µM (active)
14 | CC1(C)C(C=C(Cl)Cl)C1C(=O)OC(C#N)c1cccc(Oc2ccccc2)c1 (configuration not stated) | inactive | 
15 | CCOP(=S)(OCC)Oc1nc(Cl)n(C(C)C)n1 |  | 54.9 µM (active)
16 | CNC(=O)Oc1cccc2ccccc12 |  | 2.71 µM (active)
17 | O=C(Nc1ccccc1-c1ccc(Cl)cc1)c1cccnc1Cl |  | 72.1 µM (active)
18 | N#CN=C1SCCN1Cc1ccc(Cl)nc1 | inactive | 
19 | CO/N=C(/C1=NOCCO1)c1ccccc1Oc1ncnc(Oc2ccccc2Cl)c1F |  | 18.2 µM (active)
20 | CC(C)(C)C(=O)C(Oc1ccc(Cl)cc1)n1cncn1 (configuration not stated) |  | 71.8 µM (active)
21 | CCCN(CC)CC1COC2(CCC(C(C)(C)C)CC2)O1 (configuration not stated) |  | 1.3 µM (active)
22 | CCNP(=S)(OC)O/C(C)=C/C(=O)OC(C)C (configuration not stated) |  | 72.6 µM (active)
